Source: PubChem BioAssay (National Center for Advancing Translational Sciences (NCATS))
Compounds with a hit are over-represented: about 2.2% of the library has one in this group of screens.
FMDV inh: blocks foot and mouth disease virus. Potency, µM (top dose mostly 57.9 µM), most hits filed as inhibitors. FMDV antiviral cell-based qHTS. 410,000 compounds, 1.2% hits; calls by dose curve; tested in HEK293T cells; also: read-out not given here; nearly all actives have a fitted effect of over 45% in size
Vaccinia Venus: inhibitors of vaccinia virus (Venus reporter) | Vaccinia virus Venus reporter expression, fluorescence | Potency, µM (highest dose often 36.5 µM), most hits filed as inhibitors | 330,000 compounds, 0.46% hits; calls by dose curve; tested in A549 cells; also: nearly all actives have a fitted effect of over 30% in size
FBPA Giardia inh: blocks Giardia fructose-bisphosphate aldolase activity. purified Giardia FBPA. Potency, µM (top dose mostly 59.6 µM), actives largely listed as inhibitors. AID 2451. 290,000 compounds, 0.71% hits; active = well fitted inhibition curve with a large enough effect; inconclusive = small, poorly fitted or top-dose-only effect, or effect the other way; also: nearly all actives have a fitted effect of over 55% in size
Target sequence (A8B2U2 whole entry, looked up): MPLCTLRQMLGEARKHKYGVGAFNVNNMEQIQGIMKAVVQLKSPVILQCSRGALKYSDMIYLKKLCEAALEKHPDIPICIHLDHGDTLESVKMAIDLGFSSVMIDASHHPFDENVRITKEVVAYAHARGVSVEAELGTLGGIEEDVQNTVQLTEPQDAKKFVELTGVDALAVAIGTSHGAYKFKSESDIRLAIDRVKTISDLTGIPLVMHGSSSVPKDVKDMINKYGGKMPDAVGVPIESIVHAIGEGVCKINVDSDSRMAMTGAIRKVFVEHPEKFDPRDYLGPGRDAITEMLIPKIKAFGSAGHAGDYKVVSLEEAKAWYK
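Giardia FBPA (40 nM reagent) was preincubated 10 min at RT with compound (up to 57.5 uM final), then substrate plus GAPDH/TPI/NAD/arsenate coupling system with diaphorase/resazurin was added; resorufin fluorescence (525/598 nm) was read after 20 min.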
VACV mCherry inh: vaccinia inhibition (mCherry reporter). AID 720579. 310,000 compounds, 0.63% hits. Vaccinia virus mCherry reporter infection, fluorescence. Potency, µM (doses to about 36.5 µM), usual class: inhibitors; calls by dose curve; tested in A549 cells; also: nearly all actives have a fitted effect of over 35% in size
Numbers stand for hits; 0 = inactive; ? = inconclusive; - = not tested or not shown; [ ] = another dose, or the depositor's remark.

SMILES | FMDV inh | Vaccinia Venus | FBPA Giardia inh | VACV mCherry inh
CCc1ccc(NC(=O)COC(=O)c2ccccc2OCC(=O)N(C)C)cc1 | - | 0 | - | 0
CCCCCc1cc(=O)oc2c(C(CCN3CCCCC3)c3ccc4c(c3)OCO4)c(OC)cc(OC)c12 (stereo not drawn) | 0 | 14µM | 0 | ?
C=C1CC(COc2cc(=O)oc3ccccc23)(c2ccccc2)OC1=O (stereo not drawn) | 14.1µM | ? | - | ?
CC(C)Cc1nc2cc(NS(=O)(=O)N(C)C)cc(C(=O)N3CCc4ccccc4C3)c2n1C | 0 | 0 | - | 0
CC(=O)c1c(C)nc2sc3c(=N)n(N)cnc3c2c1-c1ccc(Cl)cc1 | 0 | 4.47µM | 0 | 3.55µM
Cc1cc(Br)cn2c(Cc3ccsc3)c(-c3ccco3)nc12 | 35.5µM | 0 | - | 0
CCCCNC1=CC(=O)C(NCCCC)=CC1=O | 0 | 0 | - | ?
CCCCNC1=CC(=O)C(=O)c2ccccc21 | 35.5µM | - | 0 | -
O=C(OC1Cc2c(O)cc(O)cc2OC1c1cc(O)c(O)c(O)c1)c1cc(O)c(O)c(O)c1 (stereo not drawn) | 0 | 0 | ? | 0
Cn1c(SCc2nc3ccccc3c(=O)[nH]2)nc2ccccc21 | 0 | 0 | 0 | 0
Cc1cc2ccccn2c1C(=O)c1ccc(NN)c([N+](=O)[O-])c1 | 0 | ? | 0 | 0.89µM
O=C1/C(=C/c2cccnc2)Oc2cc(OS(=O)(=O)c3ccc(F)cc3)ccc21 | 22µM | - | 0 | -
CC(C)(C)C(=O)Nc1ccc(-c2nc3ccccc3s2)cc1 | 4.5µM | 0 | - | 0
O=C(N/N=C/c1ccccc1O)C(=O)N1CCCCCC1 | 0 | 0 | - | 7.94µM
CCOC(=O)/C(=N\O)C1=NC(C)(C)Cc2ccccc21 | 0 | 0 | 0 | 0
O=C(Nc1nc(-c2ccc(S(=O)(=O)N3CCCC3)cc2)cs1)c1cccs1 | ? | ? | 0 | -
CC(C)C(=O)Nc1ccc(COc2ccccc2CN(Cc2ccccc2)C(=O)OC(C)(C)C)cc1 | 0 | 0 | - | ?
COc1cccc(-c2nnc(NC(=O)CCS(=O)(=O)c3ccc(C)cc3)o2)c1 | 0 | ? | - | 10µM
O=C(CSc1cccc[n+]1[O-])Nc1ccccc1C(F)(F)F | 0 | 0 | - | 0
COCC(=O)Nc1cc(C(=O)N2CCc3c([nH]c4ccccc34)C2)cc2nc(-c3ccccc3)n(C)c12 | 0 | 0 | - | 0
O=C(/C=C/Nc1ccc(F)cc1)c1cccs1 | 12.6µM | 0 | - | 0
COC(=O)c1c(-c2ccc3ccccc3c2)csc1NC(=O)Cc1ccc(OC)c(OC)c1 | 10µM | ? | 0 | -
CC(OC(=O)c1ccccc1OCCOc1ccccc1)C(=O)Nc1ccc(Br)cc1 (stereo not drawn) | - | 0 | - | 0
CN(C)c1ccc(NC(=O)/C=C/c2c(Cl)cccc2Cl)cc1 | 0 | 0 | 0 | 28.2µM
O=C(NCc1cc(C(F)(F)F)ccc1Cl)c1cccc2c1C(=O)c1ccc(N3CCOCC3)cc1S2(=O)=O | ? | 10µM | - | 0
SMILES | FMDV inh | Vaccinia Venus | FBPA Giardia inh | VACV mCherry inh
O=C1C=CC2(C=C1)O[C@H](Cc1ccccc1)[C@@H](Cc1ccccc1)O2 | 3.98µM | 22.4µM | - | 10µM
COc1ccccc1Cc1c(-c2ccco2)nc2c(C)cc(Br)cn12 | 14.1µM | 0 | - | 0
O=C(Nc1ccc(N2CCCCCC2)cc1)c1ccccc1Cl | 0 | 0 | 0 | ?
CC(Cl)=CCn1c(NCCc2ccccc2)nc2c1c(=O)n(C)c(=O)n2C | 12.6µM | 0 | - | 0
COC(=O)c1ccc(-n2c(C)cc(C(=O)CSc3cccc[n+]3[O-])c2C)cc1 | 0 | - | 0 | -
C[C@]12C[C@H](O)CC(CO)(CO)C1[C@H](O)C[C@@]13CC4[C@@H](CC12)[C@@]4(C)C3 (stereo partly drawn) | 0 | - | 0 | -
COc1ccc(NC(=O)CSc2nnc(-c3cccc(O)c3)o2)cc1 | 0 | 0 | 0 | ?
O=C(Nc1ccc(-c2nnc3n2CCCCC3)cc1)c1cc2ccccc2o1 | 0 | 0 | 0 | 0
O=C1ON=C(c2ccccc2)/C1=C/c1ccc(OS(=O)(=O)c2ccccc2)cc1 | 32µM | 0 | 0 | 0
N#C/C(=C/c1ccc(C(=O)O)cc1)C(=O)Nc1ccccc1 | 0 | 0 | 0 | 0
CC(C)(CNC(=O)c1cnn(-c2ncc3c(n2)-c2ccccc2CCC3)c1C1CC1)N1CCOCC1 | 0 | 0 | - | 0
Nc1nc(CN2CCN(c3ccccc3F)CC2)nc(Nc2ccc3c(c2)OCCO3)n1 | 22.4µM | - | 0 | -
Cc1cc2c(c(-c3cnccn3)c1)OC(CNC(=O)c1cc(C(C)C)[nH]n1)C2 (stereo not drawn) | 0 | 0 | - | 0
CC[C@@H](C)[C@H](CNC)NC[C@@H](Cc1cccc2ccccc12)NCCc1cccc(C(F)(F)F)c1 | 0 | ? | 0 | ?
Cc1ccc(CNc2ncnc3sc(C(=O)N4CCCC(C(N)=O)C4)c(C)c23)o1 (stereo not drawn) | 0 | 0 | - | 0
COc1ccc(-c2nc3ccc(NC(C)=O)cc3c(=O)n2Cc2cccc(Cl)c2)cc1COc1ccc(NC(C)=O)cc1 | - | 0 | - | 0
Cc1cc(C(=O)O/N=C(\N)c2ccc(C(C)(C)C)cc2)no1 | 0 | - | 0 | -
CC(=O)Nc1ccc(/C=C/c2ccccn2)cc1 | - | 0 | - | 0
NC(=Nc1nc(-c2ccccn2)cc2ccccc12)c1ccccn1 | 0 | ? | - | 0.316µM
CC(=O)c1cccc(NC(=O)c2cc3nc(-c4ccc(Br)cc4)cc(C(F)(F)F)n3n2)c1 | 0 | ? | - | 12.6µM
CCNc1nc(C#N)nc(N2CCOCC2)n1 | - | 0 | - | 0
CN(Cc1ccccc1)c1nc(N)c([N+](=O)[O-])c(NCc2ccccc2)n1 | 35µM | 0 | 0 | ?
O=C(Nc1ccc(N2CCN(C(=O)c3ccccc3)CC2)cc1)c1ccc2c(c1)OCO2 | 0 | - | - | -
O=C(c1n[nH]c2c1CCCC2)N1CCC(n2c(C3CCCO3)nc3ccccc32)CC1 (stereo not drawn) | 0 | 0 | - | 0
Cc1ccccc1NC(=O)C(=Cc1ccc(C(=O)O)cc1)C(=O)Nc1ccccc1C | 5.62µM | ? | 0 | ?
SMILES | FMDV inh | Vaccinia Venus | FBPA Giardia inh | VACV mCherry inh
O=C(Cc1ccc(OCC2CCCCC2)cc1)NO | - | 0 | - | 0
N=C(N)SCc1cn(-c2ccccc2)nc1-c1ccc(Br)cc1 | 20µM | ? | 0 | 11.2µM
CCCCC1=CC2=C(OC(C)=O)C(=O)C(C)(OC(=O)CC)C(=O)C2=CO1 (stereo not drawn) | - | - | 0 | -
CC1(C)N=C(N)N=C(N)N1c1cccc(C#N)c1 | 0 | 4.47µM | - | 2µM
O=C(CCl)Nc1ccccc1Sc1ccc(Cl)cc1 | 31.6µM | - | ? | -
CN(C)CCCNc1cc(N2CCN(C)CC2)ncn1 | - | 0 | - | 0
O=C(O)CCCCCNS(=O)(=O)c1cccc2c1C(=O)c1ccccc1C2=O | 0 | 5.01µM | ? | 4.47µM
